# Measured values from PubChem BioAssay (NCATS).
# Values without a mark were called inactive. Records with an inconclusive call do not appear. Activity calls are given as the source filed them. Unless noted, calls follow the shape of the dose curve; as a rule, active = well fitted curve in the direction sought with a large enough effect; inconclusive = small, poorly fitted or top-dose-only effect, or another doubt; inactive = no such curve, though single readings can be large; an effect the other way counts as inactive or inconclusive.
# How the values were obtained:
# [1] = target: Cytochrome P450 1A2 (Homo sapiens) (UniProt P05177); assay: p450-cyp1a2 (AID 410; calls by dose curve;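 also: -100% = full effect of reference inhibitor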)
# Chain of Cytochrome P450 1A2 (Homo sapiens) (P05177 whole entry, looked up): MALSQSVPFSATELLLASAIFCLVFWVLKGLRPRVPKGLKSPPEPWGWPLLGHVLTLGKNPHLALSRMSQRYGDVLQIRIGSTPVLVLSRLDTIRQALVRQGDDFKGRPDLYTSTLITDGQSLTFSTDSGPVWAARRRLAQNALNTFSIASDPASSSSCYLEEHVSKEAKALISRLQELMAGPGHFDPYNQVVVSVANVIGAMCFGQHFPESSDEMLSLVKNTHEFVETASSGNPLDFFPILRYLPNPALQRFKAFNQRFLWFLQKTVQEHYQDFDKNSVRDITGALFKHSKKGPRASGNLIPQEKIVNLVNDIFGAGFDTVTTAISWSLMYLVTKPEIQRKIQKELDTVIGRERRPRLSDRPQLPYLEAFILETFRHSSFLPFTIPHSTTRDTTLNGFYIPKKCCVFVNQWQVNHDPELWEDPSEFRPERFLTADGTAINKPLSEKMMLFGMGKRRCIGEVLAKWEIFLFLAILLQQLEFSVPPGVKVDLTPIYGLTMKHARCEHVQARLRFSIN
# In short: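 Luminescent readout of luciferin formed from Luciferin-ME by human CYP1A2; data normalized against complete inhibition by 57 uM furafylline. Enzyme 20nM, substrate 100uM at Km, 100mM KPO4 buffer, 60 min reaction at room temperature.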
# [2] = NFAT Signaling Pathway (AID 444; active = well fitted curve in either direction with a large enough effect, not every such curve was filed as active;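 also: carbachol stimulus at about its EC50 of 1 µM final; % is scaled to controls: 0 for no effect and ±100 for the full control effect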); details: Jurkat NFAT-bla M1, carbachol, beta-lactamase ratio, 5 h; at 17.2 µM (top of the series) unless noted
# In short: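 Jurkat cells with NFAT-driven β-lactamase reporter and co-expressed M1 receptor, stimulated with carbachol (final 1 uM, ~EC50), compound titration, 5 h at 37 °C. CCF4 loaded 1 h at RT; 460/530 nm ratio gave %activity and AC50.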
# [3] = Stat Signaling Pathway (AID 446; active = well fitted curve in either direction with a large enough effect, not every such curve was filed as active;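 also: ME-180 cervical cancer cells given 40 pM IL-6 alongside compound; SIE-controlled beta-lactamase reporter measured as 460/530 nm FRET emission ratio; % is scaled to controls: 0 for no effect and ±100 for the full control effect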); details: ME-180 SIE beta-lactamase reporter, IL-6 stimulated, 5 h; at 17.2 µM (top of the series) unless noted
# In short: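 ME-180 cells carrying a SIE-driven beta-lactamase reporter are stimulated with 40 pM IL-6 for 5 h at 37C in the presence of compound. The 460/530 nm FRET substrate ratio is read after 2.5 h at RT. Data are normalised to 300 pM IL-6 and to 125 nM JAK inhibitor controls.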
# [4] = target: Glucocorticoid receptor (Homo sapiens) (UniProt P04150); assay: GR-GFP Redistribution (AID 450;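 active = compounds whose dose series gives a full or clear partial fitted curve of increased nuclear translocation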; also: potency is read from the fitted curve at half-maximal effect)
# Chain of Glucocorticoid receptor (Homo sapiens) (P04150 whole entry, looked up, the tested form may be a part): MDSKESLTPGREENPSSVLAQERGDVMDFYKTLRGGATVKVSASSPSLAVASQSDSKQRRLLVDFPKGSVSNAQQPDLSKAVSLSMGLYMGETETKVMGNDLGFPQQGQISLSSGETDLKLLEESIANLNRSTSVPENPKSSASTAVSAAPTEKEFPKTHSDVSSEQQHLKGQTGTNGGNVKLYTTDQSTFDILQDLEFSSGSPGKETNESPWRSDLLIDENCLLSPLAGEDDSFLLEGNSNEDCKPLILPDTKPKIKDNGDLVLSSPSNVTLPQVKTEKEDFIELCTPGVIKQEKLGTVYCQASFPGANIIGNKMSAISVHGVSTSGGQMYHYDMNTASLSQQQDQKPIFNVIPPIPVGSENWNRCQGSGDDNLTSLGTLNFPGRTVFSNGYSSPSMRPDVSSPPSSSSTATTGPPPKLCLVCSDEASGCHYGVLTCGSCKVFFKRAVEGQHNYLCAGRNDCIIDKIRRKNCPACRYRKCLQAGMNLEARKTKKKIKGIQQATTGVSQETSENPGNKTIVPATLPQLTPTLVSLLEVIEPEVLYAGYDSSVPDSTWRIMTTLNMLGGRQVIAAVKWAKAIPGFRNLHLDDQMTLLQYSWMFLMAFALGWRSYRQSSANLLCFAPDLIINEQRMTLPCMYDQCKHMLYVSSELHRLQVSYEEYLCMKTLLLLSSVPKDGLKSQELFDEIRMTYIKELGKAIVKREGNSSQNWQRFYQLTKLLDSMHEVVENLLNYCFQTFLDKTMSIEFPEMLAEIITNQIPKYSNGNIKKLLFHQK
# [5] = target: Glucocorticoid receptor (Homo sapiens) (UniProt P04150); assay: GR-EFC Redistribution (AID 451; calls by dose curve; also: potency is read from the fitted curve at half-maximal effect); details: CHO-K1 GR-EFC translocation, beta-gal luminescence, 2 h
# In short: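 CHO-K1 cells expressing nuclear EA and GR-ED fragments of b-gal; compounds titrated up to 46 uM final, 2 h at 37 C. GR nuclear translocation read as complemented b-gal luminescence after 1 h RT detection.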
# [6] = target: Mitogen-activated protein kinase 10 (Mus musculus) (UniProt Q61831); assay: JNK3 AlphaScreen Assay (AID 530; active = well fitted curve in either direction with a large enough effect, not every such curve was filed as active;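 also: kinase came from lysate of stimulated human HepG2 cells; signal reports phosphorylation of biotinylated GST-cJun 1-79 at Ser73 with 10 µM ATP; % is scaled to controls: 0 for no effect and ±100 for the full control effect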)
# In short: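 Pre-activated (IL-1β/TNFα) JNK3 in HepG2 lysates phosphorylates biotin-GST-cJun(1-79), 10 uM ATP; anti-phospho-cJun(Ser73) AlphaScreen read at room temperature, pH 7.6 Tris buffer. Compounds pre-incubated 15 min as titrations.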
# [7] = target: 3',5'-cyclic-AMP phosphodiesterase 4B (Homo sapiens) (UniProt Q07343); assay: qHTS Assay for Inhibitors of PDE-IV (AID 607; active = well fitted activation curve with a large enough effect in the main read-out, with a control signal flat, not every such curve was filed as active; also: % of control where 0% means no effect)
# Chain of 3',5'-cyclic-AMP phosphodiesterase 4B (Homo sapiens) (Q07343 whole entry, looked up): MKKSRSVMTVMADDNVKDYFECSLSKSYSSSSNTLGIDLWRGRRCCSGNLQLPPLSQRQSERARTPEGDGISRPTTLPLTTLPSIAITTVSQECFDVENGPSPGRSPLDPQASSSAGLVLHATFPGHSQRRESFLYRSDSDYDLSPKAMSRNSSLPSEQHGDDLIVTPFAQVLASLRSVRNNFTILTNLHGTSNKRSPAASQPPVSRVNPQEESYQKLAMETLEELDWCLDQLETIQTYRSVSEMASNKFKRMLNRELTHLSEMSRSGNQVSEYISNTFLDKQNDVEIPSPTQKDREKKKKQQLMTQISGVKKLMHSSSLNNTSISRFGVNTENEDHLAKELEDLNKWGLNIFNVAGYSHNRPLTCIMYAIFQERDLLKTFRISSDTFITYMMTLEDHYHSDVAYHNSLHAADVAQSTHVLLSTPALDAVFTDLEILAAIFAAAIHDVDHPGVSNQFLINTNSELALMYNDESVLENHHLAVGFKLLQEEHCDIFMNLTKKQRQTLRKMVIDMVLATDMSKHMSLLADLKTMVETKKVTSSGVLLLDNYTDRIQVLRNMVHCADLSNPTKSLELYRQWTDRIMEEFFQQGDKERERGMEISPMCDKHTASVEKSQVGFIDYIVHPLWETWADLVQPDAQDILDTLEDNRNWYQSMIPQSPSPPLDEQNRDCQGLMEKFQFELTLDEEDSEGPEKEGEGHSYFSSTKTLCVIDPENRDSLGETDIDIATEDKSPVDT
# In short: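 HEK293 ACTOne cells with CNG channel (1000/well), endogenous PDE4; membrane potential dye, compounds up to 22.9 uM final. Fluorescence Ex 535/Em 590; RO 20-1724 (100 uM final) as reference.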
# [8] = target: ATP-dependent 6-phosphofructokinase (Trypanosoma brucei brucei) (UniProt O15648); assay: qHTS Assay to Find Inhibitors of T. brucei phosphofructokinase: hit validation (AID 492961);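 also: luminescence reports ADP formed as PFK phosphorylates fructose-6-phosphate with ATP; % is scaled to controls: 0 for no effect and ±100 for the full control effect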
# Chain of ATP-dependent 6-phosphofructokinase (Trypanosoma brucei brucei) (O15648 whole entry, looked up): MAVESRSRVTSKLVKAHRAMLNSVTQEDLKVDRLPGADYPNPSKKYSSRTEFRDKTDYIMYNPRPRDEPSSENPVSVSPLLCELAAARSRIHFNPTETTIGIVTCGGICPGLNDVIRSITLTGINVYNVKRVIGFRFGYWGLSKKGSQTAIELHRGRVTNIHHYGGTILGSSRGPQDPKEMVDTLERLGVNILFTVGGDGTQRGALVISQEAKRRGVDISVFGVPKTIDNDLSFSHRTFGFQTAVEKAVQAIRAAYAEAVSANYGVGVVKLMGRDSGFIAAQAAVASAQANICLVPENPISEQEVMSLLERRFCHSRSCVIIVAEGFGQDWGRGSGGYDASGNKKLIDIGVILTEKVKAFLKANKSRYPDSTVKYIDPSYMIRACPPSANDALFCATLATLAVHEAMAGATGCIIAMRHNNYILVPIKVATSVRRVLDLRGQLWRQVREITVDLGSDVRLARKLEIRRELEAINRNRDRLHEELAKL
# In short: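 Compounds titrated; %activity normalized to 0x and 1x enzyme controls, curve-fitted. Readout: ADP-Glo luminescence after 45 min room-temperature reaction of 1.25 nM PFK, 0.1 mM ATP, 0.5 mM F6P, pH 8.0.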
# [9] = S16 Schwann cell PMP22 intronic element firefly luciferase assay (AID 624032); also: potency is read from the fitted curve at half-maximal effect; nearly all actives have a fitted effect of over 30% in size
# In short: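 Rat S16 Schwann cells stably carrying firefly luciferase driven by a PMP22 intronic element, in 10% FBS, treated 24 h at 37 C. ONE-Glo luminescence normalized to PTC124 control and DMSO (0%); curves classed by r2, magnitude and activity.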
# [10] = qHTS profiling for inhibitors of Plasmodium falciparum proliferation (AID 504749); also: potency is read from the fitted curve at half-maximal effect; nearly all actives have a fitted effect of over 60% in size; details: P. falciparum in erythrocytes, SYBR Green DNA, 72 h
# In short: (§1)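 P. falciparum-infected erythrocytes (0.3% parasitemia, 2.5% hematocrit) incubated with compound 72 h at 37 C, 5% CO2. Parasite DNA detected by SYBR Green after lysis, overnight at room temperature; normalised to 0.29 uM artemisinin and DMSO.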
# 3D7 = assay: as above; details: P. falciparum in erythrocytes, SYBR Green DNA, 72 h; series mostly up to 28.7 µM
# In short: as §1
# 7G8 = assay: as above; details: P. falciparum in erythrocytes, SYBR Green DNA, 72 h; series mostly up to 28.7 µM
# In short: as §1
# AA1029 = assay: as above; details: P. falciparum in erythrocytes, SYBR Green DNA, 72 h; series mostly up to 28.7 µM
# In short: as §1
# AS120 = assay: as above; details: P. falciparum in erythrocytes, SYBR Green DNA, 72 h; series mostly up to 28.7 µM
# In short: as §1
# ATS189 = assay: as above; details: P. falciparum in erythrocytes, SYBR Green DNA, 72 h; series mostly up to 28.7 µM
# In short: as §1
# ATS95 = assay: as above; details: P. falciparum in erythrocytes, SYBR Green DNA, 72 h; series mostly up to 28.7 µM
# In short: as §1
# C2A = assay: as above; details: P. falciparum in erythrocytes, SYBR Green DNA, 72 h; series mostly up to 28.7 µM
# In short: as §1
# CP185 = assay: as above; details: P. falciparum in erythrocytes, SYBR Green DNA, 72 h; series mostly up to 28.7 µM
# In short: as §1
# CP191 = assay: as above; details: P. falciparum in erythrocytes, SYBR Green DNA, 72 h; series mostly up to 28.7 µM
# In short: as §1
# CP192 = assay: as above; details: P. falciparum in erythrocytes, SYBR Green DNA, 72 h; series mostly up to 28.7 µM
# In short: as §1
# CP194 = assay: as above; details: P. falciparum in erythrocytes, SYBR Green DNA, 72 h; series mostly up to 28.7 µM
# In short: as §1
# CP201 = assay: as above; details: P. falciparum in erythrocytes, SYBR Green DNA, 72 h; series mostly up to 28.7 µM
# In short: as §1
# CP203 = assay: as above; details: P. falciparum in erythrocytes, SYBR Green DNA, 72 h; series mostly up to 28.7 µM
# In short: as §1
# CP211 = assay: as above; details: P. falciparum in erythrocytes, SYBR Green DNA, 72 h; series mostly up to 28.7 µM
# In short: as §1
# CP215 = assay: as above; details: P. falciparum in erythrocytes, SYBR Green DNA, 72 h; series mostly up to 28.7 µM
# In short: as §1
# CP217 = assay: as above; details: P. falciparum in erythrocytes, SYBR Green DNA, 72 h; series mostly up to 28.7 µM
# In short: as §1
# CP237 = assay: as above; details: P. falciparum in erythrocytes, SYBR Green DNA, 72 h; series mostly up to 28.7 µM
# In short: as §1
# CP238 = assay: as above; details: P. falciparum in erythrocytes, SYBR Green DNA, 72 h; series mostly up to 28.7 µM
# In short: as §1
# CP247 = assay: as above; details: P. falciparum in erythrocytes, SYBR Green DNA, 72 h; series mostly up to 28.7 µM
# In short: as §1
# CP250 = assay: as above; details: P. falciparum in erythrocytes, SYBR Green DNA, 72 h; series mostly up to 28.7 µM
# In short: as §1
# CP252 = assay: as above; details: P. falciparum in erythrocytes, SYBR Green DNA, 72 h; series mostly up to 28.7 µM
# In short: as §1
# CP256 = assay: as above; details: P. falciparum in erythrocytes, SYBR Green DNA, 72 h; series mostly up to 28.7 µM
# In short: as §1
# CP260 = assay: as above; details: P. falciparum in erythrocytes, SYBR Green DNA, 72 h; series mostly up to 28.7 µM
# In short: as §1
smiles,measurement,setting,value
CC[C@]1([C@H]2O[C@@H]([C@@H]3O[C@](O)(CO)[C@@H](C)C[C@H]3C)C[C@H]2C)CC[C@@H]([C@]2(C)CC[C@@]3(C[C@@H](O)[C@@H](C)[C@@H]([C@H](C)[C@H](OC)[C@H](C)C(=O)O)O3)O2)O1,Potency,[1],inactive
same,"activity change, negative = inhibition",[2],20.4%
same,"activity, negative = inhibition",[3],-3.04%
same,Potency,[4],> 20600 nM
same,Potency,[5],> 20600 nM
same,Potency,[6],inactive
same,Potency,[7],inactive
same,Potency,[8],inactive
same,Potency,[9],510 nM (active)
same,Potency,[10]; parasite line A,25.1 nM (active)
same,Potency,[10]; parasite line B,25.1 nM (active)
same,Potency,3D7,25.1 nM (active)
same,Potency,7G8,15.8 nM (active)
same,Potency,AA1029,39.8 nM (active)
same,Potency,AS120,22.4 nM (active)
same,Potency,ATS189,50.1 nM (active)
same,Potency,ATS95,50.1 nM (active)
same,Potency,C2A,28.2 nM (active)
same,Potency,CP185,50.1 nM (active)
same,Potency,CP191,31.6 nM (active)
same,Potency,CP192,33.8 nM (active)
same,Potency,CP194,33.8 nM (active)
same,Potency,CP201,42.6 nM (active)
same,Potency,CP203,23.9 nM (active)
same,Potency,CP211,33.8 nM (active)
same,Potency,CP215,33.8 nM (active)
same,Potency,CP217,39.8 nM (active)
same,Potency,CP237,17.8 nM (active)
same,Potency,CP238,35.5 nM (active)
same,Potency,CP247,31.6 nM (active)
same,Potency,CP250,39.8 nM (active)
same,Potency,CP252,35.5 nM (active)
same,Potency,CP256,50.1 nM (active)
same,Potency,CP260,20 nM (active)
